High-throughput results from PubChem.
TRPV1 potentiator – HTS Assay for Compounds that Act as Potentiators of the Vanilloid Receptor 1 | potentiation, % at 8.33 µM | Transient receptor potential cation channel subfamily V member 1 (Homo sapiens), Q8NER1 | TRPV1-expressing cells, Fluo-8 calcium influx, capsaicin EC20 potentiation | hit rate 0.02% among 320,000; in the data active means potentiation above about 80%; inconclusive means between about 30% and that limit
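Fluo-8 calcium influx in TRPV1-expressing cells, kinetic read (ex 480/em 520 nm). Compound added and read 3 min for agonist activity, followed by capsaicin at EC20 final and 2 min further read for enhancement.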
p53 reactivation – qHTS assay for re-activators of p53 using a Luc reporter | H1299 p53-A138V BP100-luciferase reporter, luminescence, 24 h | Potency, µM (highest dose often 92.2 µM), hits mostly activators | hit rate 0.063% among 320,000; active means well fitted activation curve with a large enough effect; inconclusive means small, poorly fitted or top-dose-only effect; inactive means no such curve, though single readings can be large or run the other way; further: nearly all actives have a fitted effect of over 45% in size
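p53-null H1299 cells stably carrying temperature-sensitive p53-A138V and a BP100-luciferase reporter were pinned with compounds (4-point, 1:5 series) and held 24 hrs at 37 deg C. Luminescence was read 10 min after detection reagent.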
TRPV1 ag – HTS Assay for Compounds that Act as Agonists of the Vanilloid Receptor 1. activation, % at 8.33 µM. hit rate 0.19% among 320,000. Transient receptor potential cation channel subfamily V member 1 (Homo sapiens), Q8NER1. TRPV1-expressing cells, Fluo-8 calcium influx, agonist mode; in the data active means activation above about 80%; inconclusive means between about 30% and that limit
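TRPV1-expressing cells were cultured overnight at 35.5C and loaded with Fluo-8 calcium dye for 40 to 90 min at room temperature. After a 10 s baseline, compound was added and calcium influx was read kinetically for 3 min (ex 480/em 520 nm).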
hERG WT inh – qHTS for Inhibitors of KCHN2 3.1: Wildtype qHTS; Voltage-gated inwardly rectifying potassium channel KCNH2 (Homo sapiens), Q12809; hit rate 0.37% among 340,000; U2OS, BacMam KCNH2, thallium flux FluxOr; active compounds read low; activity change, % at 1.84 µM;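 active means maximum activity change below -70%; inconclusive means maximum activity change between -70% and -50%; inactive means maximum activity change above -50%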
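U2OS cells were transduced with wild-type KCNH2 virus (2.03 x 10^8 / mL) for 4 h at room temperature, then cultured overnight at 37 C. Thallium flux was read with FluxOr dye. Rate constants were normalized to DMSO controls.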
ClpP mod – qHTS Assay for Activators of ClpP; ATP-dependent Clp protease proteolytic subunit (Bacillus subtilis (strain 168)), P80244; purified B. subtilis ClpP, FRET peptide cleavage, 20 min; Potency, µM (titrated, usually from 57.5 µM); hit rate 1.9% among 340,000; AID 651965, 2013; active means well fitted falling curve with a large enough effect; inconclusive means small, poorly fitted or top-dose-only effect; inactive means no such curve, though single readings can be large or run the other way; further: the source files actives as falling curves though it sought activators and does not explain the sign; nearly all actives have a fitted effect of over 65% in size
Target sequence (P80244 whole entry, looked up): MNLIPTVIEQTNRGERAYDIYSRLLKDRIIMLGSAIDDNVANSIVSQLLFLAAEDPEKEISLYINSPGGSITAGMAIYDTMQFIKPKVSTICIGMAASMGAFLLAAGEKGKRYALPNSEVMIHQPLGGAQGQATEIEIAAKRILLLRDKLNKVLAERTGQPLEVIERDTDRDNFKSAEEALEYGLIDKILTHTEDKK
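ClpP 10 microg/mL final, pH 8 Tris/KCl buffer with BSA, glycerol, Tween-20; compound pinned in; FRET-FV substrate; RT 20 min; Ex320/Em430; ΔFRET vs ADEP 5.8 microM, DMSO, no enzyme.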
KCNH2 3.1 inh – qHTS for Inhibitors of KCHN2 3.1: Mutant qHTS | activity change, % (tested at about 1.8 µM) | U2OS KCNH2 3.1, thallium flux FluxOr; active compounds read low | hit rate 0.95% among 340,000;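 active means maximum activity change below -70%; inconclusive means maximum activity change from -70% to -50%; inactive means maximum activity change above -50%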;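 further: thallium influx rate constant from kinetic fluorescence after stimulation buffer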
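U2OS cells transduced with KCNH2 3.1 mutant virus (1.77 x 10^8 /mL, 4 h), plated overnight at 37 C, loaded 45 min with FluxOr dye plus Red40 quencher. Thallium flux rate constant from kinetic reads after stimulation buffer, normalised to controls.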
Hits are given with their value; 0 = inactive; ? = inconclusive; - = not tested or not shown. Hits are enriched below; roughly 2.6% of the tested compounds scored in any of these assays.

SMILES	TRPV1 potentiator	p53 reactivation	TRPV1 ag	hERG WT inh	ClpP mod	KCNH2 3.1 inh
Cc1ccccc1C(=O)NNC(=O)C(C)N1C(=O)c2ccccc2C1=O (stereo not drawn)	0	0	0	0	0	-73
COc1ccc(C(=O)NCC(c2cccnc2)N2CCc3ccccc3C2)cc1OC (stereo not drawn)	-	-	-	-	0	-
O=C(Cn1c(=O)nc(-c2ccccc2)c2cc(Cl)ccc21)N1CCN(c2ccc(F)cc2)CC1	-	-	-	-	0	-
Cc1noc(Cn2c(=O)c3ccccc3n(CC(=O)Nc3cc(Cl)ccc3C)c2=O)n1	-	-	-	-	0	-
CC(C)CCN1CCNC(=O)C1CC(=O)N(C)CCCN1CCOCC1 (stereo not drawn)	0	0	0	0	31.6µM	0
O=c1c2c3c(sc2n(Cc2cc(=O)n4ccccc4n2)c(=O)n1-c1ccc(Cl)cc1)CCC3	-	-	-	-	0	-
c1ccc(CNc2nc3ccccc3c3nc(-c4ccccc4)nn23)cc1	-	-	-	-	25.1µM	-
O=C(COC(=O)c1ccccc1-n1cnnn1)c1ccc(Br)cc1	0	0	0	0	15.8µM	0
CC(C)(C)c1nn2cnnc2n(/N=C/c2ccc(O)cc2)c1=O	0	0	0	0	7.1µM	0
COC(=O)C1=C(C(=O)OC)N2C=CC=CC2(C)C(C(=O)OC)=C1C(=O)OC (stereo not drawn)	0	0	0	0	2.8µM	0
O=C(CCC(=O)N1CCOc2ccc(Cl)cc21)NCCCN1CCC(Cc2ccccc2)CC1	0	-	0	0	0	-79.5
O=C(COc1ncnc2cc([N+](=O)[O-])ccc12)NCc1ccc2c(c1)OCO2	0	0	0	0	0	0
COc1cccc(CCNC(=O)CCc2nnc(-c3ccc4c(c3)OCO4)o2)c1	0	0	0	0	0	0
CCN(CC)S(=O)(=O)c1ccc2c(c1)nc(CCC(=O)OCC(=O)Nc1cc(Cl)cc(Cl)c1)n2C	0	0	0	0	0	-83.3
COc1ccc2c(c1)c1ncn(CCN3CCCCC3)c(=O)c1n2C	0	0	0	0	16µM	0
COc1ccc(C(=O)c2c(-c3ccc(OC)cc3)oc3ccc(-c4ccc(OC)nc4)cc23)cc1	-	-	-	0	16µM	0
CCc1nn2c(=O)cc(CSCC(=O)Nc3ccccc3F)nc2s1	0	0	0	0	0	0
CN1c2ccccc2Oc2nnc(Cl)cc21	0	0	0	0	-	0
Cc1nc(N2CCOCC2)c2c(C)c(C(=O)Nc3ccccc3C(F)(F)F)sc2n1	0	0	91	0	-	0
Cc1ccc(OCCn2cc(/C=N/NC(=O)c3ccncc3)c3ccccc32)cc1	0	0	0	-187	0	0
COCCn1c(N)c(C(=O)NCC2CCCO2)c2nc3ccccc3nc21 (stereo not drawn)	0	0	0	0	?	0
Cc1cc(Cl)ccc1-c1nc(NC(C)C)nc2ccsc12	-	-	-	-	0	-
O=C(CSc1nc2[nH]c(=O)cc(O)c2s1)Nc1nncs1	-	-	-	0	-	0
CCOC(=O)N1CCC(N2Cc3cccc(C(=O)Nc4ccc(CC)cc4)c3C2=O)CC1	0	0	0	0	0	-112
COC(=O)Cn1c(C(=O)N2CCCC2)cc2c1C[C@H]1CN(C(=O)c3ccccc3)[C@@](Cc3ccc(OC)cc3)(C(=O)OC)[C@@H]21	-	-	-	-	0	-
SMILES	TRPV1 potentiator	p53 reactivation	TRPV1 ag	hERG WT inh	ClpP mod	KCNH2 3.1 inh
C/C=C(\C)C(=O)NCCN1C2=NC[C@H](Cc3ccccc3)N2C[C@@H]1Cc1ccc(OC)cc1	-	-	-	0	0	-83.2
Cc1ccc(-n2nc(C(=O)N3CCC(C)CC3)c(=O)n(C)c2=O)cc1	-	-	-	-	0	-
CC(OC(=O)c1ccc(S(=O)(=O)NCc2ccco2)cc1)C(=O)Nc1ccc(Cl)cn1 (stereo not drawn)	0	0	0	0	0	0
Nc1c(C(=O)OCC2CCCO2)c2nc3ccccc3nc2n1C1CCCC1 (stereo not drawn)	0	0	0	0	25µM	0
Cc1ccc(NC(=S)NCc2ccc(F)cc2)c(C)c1	0	0	?	0	-	0
O=C(Nc1ccc(N2CCN(C(=O)c3ccc(Cl)cc3)CC2)cc1)c1ccc2c(c1)OCCO2	0	0	0	0	0	-79
COc1ccccc1OCCC(=O)OCC(=O)Nc1cccc(Br)c1	0	0	0	0	?	0
O=C(NCc1ccccc1)c1cc(C2CCCCN2C(=O)c2cccs2)on1 (stereo not drawn)	-	-	-	-	0	-
COC1=CC(=Cc2c(N)n3nc(CC(=O)N4CCCCC4)sc3nc2=O)C=C(OC)C1=O	0	0	?	-70	0	0
CCOC(=O)N1CCC(NC(=O)c2ccc3c(c2)N(Cc2cc(C)ccc2C)C(=O)c2ccccc2S3(=O)=O)CC1	-	-	-	-	0	-
COc1ccc(NC(=O)c2sc(=O)n(Cc3ccccc3C#N)c2C)cc1OC	-	-	-	-	0	-
Cn1c(N2CCCC2)nc2c1c(=O)n(Cc1ccc(Cl)cc1)c(=O)n2C	0	0	?	0	0	0
COC(=O)c1cc2sccc2n1Cc1nc(-c2cccc(Br)c2)oc1C	-	-	-	-	0	-
C/C(=N/NC(=O)c1ccncc1)c1ccc(NC(=O)c2ccccc2)cc1	0	0	?	0	0	0
O=[N+]([O-])c1cc([N+](=O)[O-])c2n[nH]c(-c3ccccc3)c2c1	0	0	0	0	-	0
O=C(C1CCN(CC2CC=CCC2)CC1)N(CCc1ccccc1)Cc1ccccc1 (stereo not drawn)	0	0	0	0	0	-
Cc1cc(C)n2nc(SCc3ccccc3F)nc2n1	0	0	0	0	-	0
CCN(CCCNC(=O)c1cn(CC)c2ccc(S(=O)(=O)N(C)C)cc2c1=O)c1cccc(C)c1	0	0	109	0	0	0
Cc1cc(C)c2c(N)c(C(=O)c3ccccc3)oc2n1	?	-	0	0	0	0
CCN(CC)c1ccc2cc(-c3nc4ccccc4[nH]3)c(=O)oc2c1	0	0	151.5	-93.3	0	-112.2
